# Data reported in PubChem BioAssay (NCI).
# The panel holds about 83,000 compounds, 20% with a hit somewhere; the sample as a whole holds those more often.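 Percent growth is the endpoint: 0 to 100 indicates growth inhibition (40 means 60% inhibition), 0 means no net growth, and negative values indicate cell death.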 Unmarked numbers belong to inactive results. The source made the active and inactive calls. The calls were made as follows: active = growth percent below 10; inactive = the rest.
# Tests used:
# Experiment in all cases: NCI-60 one-dose screen, 48 h (100 = growth as untreated, 0 = no growth, -100 = all killed)
# [1] = system: NCI-H23 lung; conditions: 10 µM unless noted
# [2] = system: NCI-H322M lung; conditions: 10 µM unless noted
# [3] = system: NCI-H460 lung; conditions: 10 µM unless noted
# [4] = system: HOP-92 NSCLC; conditions: 10 µM unless noted
# [5] = system: A549/ATCC NSCLC; conditions: 10 µM unless noted
# [6] = system: 786-0 renal; conditions: 10 µM unless noted
# [7] = system: COLO 205 colon; conditions: 10 µM unless noted
# [8] = system: HOP-62 NSCLC; conditions: 10 µM unless noted
# [9] = system: NCI-H522 lung; conditions: 10 µM
SMILES,growth [1],growth [2],growth [3],growth [4],growth [5],growth [6],growth [7],growth [8],growth [9]
COc1cc2nc(SCc3cc(OC)c(OC)c(OC)c3)n(-c3ccccc3OC)c(=O)c2cc1OC,79.9%,85.1%,83.4%,65.8%,88%,91.4%,118%,–,–
O=c1[nH]c(=S)[nH]c(=O)n1Cc1cccc2ccccc12,102%,114%,97.6%,–,99.7%,–,120%,106%,–
O=[N+]([O-])c1cc2c(cc1Br)-c1ccccc1C2,84.7%,115%,102%,–,90.9%,88.4%,84.6%,–,77.6%
COc1ccc(/C=C(\C#N)c2cc3ccccc3n2C)cc1,39.4%,48.3%,6.08% (active),76.5%,27.2%,32.9%,-17.8% (active),–,–
CCOC(=O)C1=C(C)N2C(=NC3=C(CCCC/C3=C\c3cc(OC)c(OC)c(OC)c3)C2c2cc(OC)c(OC)c(OC)c2)S1 (configuration not stated),61.9%,96.5%,60%,–,60.3%,–,81.2%,50%,–
O=C1NC(=S)S/C1=C\c1cccc([N+](=O)[O-])c1,89.6%,132%,104%,–,103%,91.5%,110%,–,107%
Clc1ccc2c(c1)C[C@H]1C[C@@H](c3cccs3)N2O1,106%,99.7%,104%,69.8%,98.2%,108%,–,–,102%
O=C1N/C(=C\c2ccccc2)c2ncccc21,95%,95.8%,113%,94.9%,106%,98.7%,–,–,86.9%
COc1ccc(/C=C2\SC(=O)N(CN3CCN(c4cc5c(cc4F)c(=O)c(C(=O)O)cn5C4CC4)CC3)C2=O)cc1,96.9%,–,104%,101%,99.4%,93.1%,–,109%,94.2%
Nc1cccc2c(=S)c3ccccc3[nH]c12,95.9%,92.1%,95.7%,98.4%,108%,106%,114%,–,–
CC(=O)Nc1ccc(Sc2ccc([N+](=O)[O-])o2)cc1,39.9%,98.3%,46.9%,40.2%,65.1%,50.7%,-67.3% (active),–,–
CCOC(=O)n1cc(C2=C(c3cn(C)c4ccccc34)COC2=O)c2ccccc21,30%,47.4%,3.7% (active),37.9%,22.6%,27.5%,-31.2% (active),–,–
COc1ccc(-c2c(-c3cc4c(c(OC)c3OC)OCO4)noc2N)cc1,42.5%,54.2%,13.2%,15.3%,24.1%,38.4%,-2.51% (active),–,–
COc1ccc(S(=O)(=O)ON=C2C=C(C)C(=O)C(C)=C2)cc1,98.2%,103%,106%,59.4%,105%,93.1%,89.2%,–,–
COc1ccc(/C=C2\Oc3cc(C)c(Cl)cc3C2=O)cc1OC,103%,107%,103%,101%,98.3%,95.7%,–,–,82.7%
Clc1ccc(C2=Nc3cccc4cccc(c34)N2)cc1Cl,76.9%,103%,100%,92.9%,99.6%,111%,100%,–,62%
O=S(=O)(Nc1ccc(Cl)c(Cl)c1)c1ccc(-c2cnc(C3CC3)o2)cc1,39.6%,40.7%,4.29% (active),48%,25.5%,46.3%,–,–,6.78% (active)
Cc1nc2ccc(Cl)cc2n1C,107%,108%,109%,105%,103%,101%,–,–,90.2%
COC(=O)c1c2c(c(C)[n+]([O-])c1C)C(=O)C=C(NCc1ccc(F)cc1)C2=O,-46.2% (active),-6.43% (active),-0.65% (active),-41.1% (active),-22.7% (active),5.86% (active),–,–,-15.1% (active)

SMILES,growth [1],growth [2],growth [3],growth [4],growth [5],growth [6],growth [7],growth [8],growth [9]
COc1cc(OCc2cccc(-c3ccc(C(O)c4nccs4)cc3)c2C)cc(OC)c1C=O (configuration not stated),42.1%,–,38.8%,62.5%,40.2%,48.2%,–,47.9%,47.3%
COc1ccc(-c2cc(=O)oc3c4c(ccc23)OCN(Cc2ccc(F)cc2)C4)cc1,41.2%,75.9%,61.8%,47.8%,69.6%,65.7%,64.2%,–,–
c1ccc(-c2nc(N3CCOCC3)c3c4c(sc3n2)CCCCCC4)nc1,62.1%,73%,33.6%,–,28.9%,87.1%,68.5%,70.3%,–
O=C1NC(=O)C2(CCCC2C(=O)O)N1 (configuration not stated),98.3%,117%,106%,–,105%,94.9%,109%,111%,–
Nc1ccccc1-c1n[nH]c(=O)[nH]c1=O,96.6%,114%,107%,–,105%,109%,137%,112%,–
O=c1c2c(=NCCN3CCCC3)cc3c(=O)n(CCCN4CCOCC4)c(=O)c4ccc(c(O)n1CCCN1CCOCC1)c2c4-3,-49% (active),-10.8% (active),-8.16% (active),-4.88% (active),6.22% (active),1.28% (active),-55.8% (active),–,–
CCCN1CCN(c2ccc3nc(-c4ccc5nc(-c6ccc(C(F)(F)F)cc6)[nH]c5c4)[nH]c3c2)CC1,-77.1% (active),–,-88.5% (active),63%,-65.1% (active),-90.2% (active),–,-62.6% (active),-43.4% (active)
N#Cc1ccc(C(F)(F)F)nc1N1CCC(C(=O)Nc2ccc(Cl)cc2)CC1,72%,71.1%,34.1%,–,53.2%,70.4%,85.9%,69%,–
Clc1nc(-c2ccccn2)nc2sc3c(c12)CCCCCC3,82.4%,84.5%,90.9%,–,99.8%,98.4%,115%,86.6%,–
FC(F)(F)Oc1ccc2c(c1)C[C@H]1C[C@@H](c3ccoc3)N2O1,96.5%,117%,114%,82.8%,92.1%,105%,110%,–,99.6%
CC1=CN2C(=NC3=C(CCCC/C3=C\c3ccccc3)C2c2ccccc2)S1 (configuration not stated),101%,101%,107%,–,–,105%,122%,103%,–
O=c1nc(NO)[nH]c(=O)n1Cc1ccc(F)cc1,106%,98.8%,102%,–,–,101%,118%,–,–
O=c1[nH]c(=O)n(Cc2ccc(F)cc2)cc1F,105% [50 µM],107% [50 µM],108% [50 µM],108% [50 µM],96% [50 µM],105% [50 µM],–,–,–
CN1CCN(c2nc(-c3ccncc3)nc3sc4c(c23)CCCCCC4)CC1,73%,86.6%,84.3%,–,69%,–,52.8%,71%,–
Nc1cc(Br)c(-c2nnc(CCC(=O)c3nc4ccccc4[nH]3)o2)c(Br)c1,70.8%,–,102%,26.3%,90.7%,85.8%,–,82.2%,24.6%
CC1SC(c2ccc(Cl)cc2)N(CCc2cccs2)C1=O (configuration not stated),-0.245% (active),21.7%,-24.4% (active),–,1.08% (active),-49.4% (active),-60.5% (active),–,-48.9% (active)
COc1ccc(CSc2nc3cc(OC)c(OC)cc3c(=O)n2-c2ccc(Cl)cc2)cc1,102%,105%,103%,–,–,103%,104%,104%,–
CCN(c1ccc(C(=O)N2CCN(c3ccccc3)CC2)cc1)S(C)(=O)=O,103%,102%,108%,–,105%,101%,113%,–,–
